Measured values reported in the supplement of paper PMC9694430.

Legend:
Assay in all cases: thermal shift delta Tm vs DMSO control; higher = stronger stabilization (binding)
Conditions in all cases: 12.5 µM; protein concentration 2 µM
LOC_OS04G57630-cb004 = tested on: LOC_OS04G57630-cb004
How it was run: (§1)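 The melting temperature shift given here is a triplicate mean, measured against protein that received only DMSO. Melting temperatures came from Boltzmann fits of differential scanning fluorimetry data on E. coli-expressed, purified rice kinase domain constructs. Each 19.5 μl well contained 2 μM kinase, 100 mM potassium phosphate pH 7.5, 150 mM NaCl, 10% glycerol, 5 × SYPRO Orange and compound in DMSO. Plates were scanned from 25°C to 95°C at 0.05°C/s.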

LOC_OS05G07850-cb002 = tested on: LOC_OS05G07850-cb002
How it was run: as §1

LOC_OS05G16824-cb004 = tested on: LOC_OS05G16824-cb004
How it was run: as §1

LOC_OS05G28520-cb001 = tested on: LOC_OS05G28520-cb001
How it was run: as §1

LOC_OS05G30820-cb001 = tested on: LOC_OS05G30820-cb001
How it was run: as §1

LOC_OS05G43570-cb004 = tested on: LOC_OS05G43570-cb004
How it was run: as §1

LOC_OS06G16330-cb003 = tested on: LOC_OS06G16330-cb003
Chain of LOC_OS06G16330-cb003 (as listed by the source): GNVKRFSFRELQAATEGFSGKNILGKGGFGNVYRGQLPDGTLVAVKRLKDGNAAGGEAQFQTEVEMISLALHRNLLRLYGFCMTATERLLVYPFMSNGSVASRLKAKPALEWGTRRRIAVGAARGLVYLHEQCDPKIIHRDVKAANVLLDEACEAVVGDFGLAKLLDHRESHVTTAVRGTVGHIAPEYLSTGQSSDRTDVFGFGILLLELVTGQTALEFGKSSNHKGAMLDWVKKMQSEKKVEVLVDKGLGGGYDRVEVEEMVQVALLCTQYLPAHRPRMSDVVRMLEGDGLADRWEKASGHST
How it was run: as §1

LOC_OS06G22820-cb001 = tested on: T1, LOC_OS06G22820-cb001
T1 sequence (whole entry): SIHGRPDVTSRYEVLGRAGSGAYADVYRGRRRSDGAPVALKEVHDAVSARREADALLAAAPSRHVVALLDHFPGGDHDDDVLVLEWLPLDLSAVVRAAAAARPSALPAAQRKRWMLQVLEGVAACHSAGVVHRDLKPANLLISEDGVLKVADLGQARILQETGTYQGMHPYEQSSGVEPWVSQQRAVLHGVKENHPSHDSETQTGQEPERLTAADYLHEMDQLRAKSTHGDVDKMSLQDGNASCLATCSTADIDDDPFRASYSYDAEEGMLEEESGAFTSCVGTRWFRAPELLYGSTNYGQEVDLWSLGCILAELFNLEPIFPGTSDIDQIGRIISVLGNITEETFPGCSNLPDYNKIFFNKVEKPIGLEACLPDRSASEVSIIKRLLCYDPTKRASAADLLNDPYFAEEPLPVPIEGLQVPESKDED
How it was run: as §1

LOC_OS07G06570-cb004 = tested on: LOC_OS07G06570-cb004
How it was run: as §1

LOC_OS07G07230-cb001 = tested on: LOC_OS07G07230-cb001
How it was run: as §1

SMILES | thermal shift delta Tm (LOC_OS04G57630-cb004) [°C] | thermal shift delta Tm (LOC_OS05G07850-cb002) [°C] | thermal shift delta Tm (LOC_OS05G16824-cb004) [°C] | thermal shift delta Tm (LOC_OS05G28520-cb001) [°C] | thermal shift delta Tm (LOC_OS05G30820-cb001) [°C] | thermal shift delta Tm (LOC_OS05G43570-cb004) [°C] | thermal shift delta Tm (LOC_OS06G16330-cb003) [°C] | thermal shift delta Tm (LOC_OS06G22820-cb001) [°C] | thermal shift delta Tm (LOC_OS07G06570-cb004) [°C] | thermal shift delta Tm (LOC_OS07G07230-cb001) [°C]
O=C(NOCCO)c1ccc2cncn2c1Nc1ccc(I)cc1F | -0.36 | -0.3 | -1.92 | 0.09 | 0.54 | 0.3 | -0.27 | 0.39 | 0.35 | 0.91
CC(C)NC[C@@H](C(=O)N1CCN(c2ncnc3c2[C@H](C)C[C@H]3O)CC1)c1ccc(Cl)cc1 [Ipatasertib (GDC-0068)] | -0.05 | 0.18 | -3.22 | 0.5 | 0.46 | 0.17 | -0.53 | 0.38 | 1.25 | 0.21
NC1(c2ccc(-c3nc4ccn5c(=O)[nH]nc5c4cc3-c3ccccc3)cc2)CCC1 | -0.22 | 1.31 | -1.83 | 0.28 | 0.4 | 0.14 | 0.62 | 0.61 | 0.66 | 0.17
Fc1ccc2[nH]ccc2c1-c1nc(N2CCOCC2)c2sc(CN3CCN(CC4CC4)CC3)cc2n1 | -0.15 | 2.07 | -1.52 | 0.19 | 0.44 | 0.12 | -0.11 | 0.53 | 0.96 | 0.95
Cn1cnc(N)c2ncnc1-2 [3-Methyladenine (3-MA)] | -0.01 | 0.75 | -3.2 | 0.15 | 0.64 | 0.46 | -0.06 | 0.64 | 0.43 | 0.03
COc1ccc(Cl)cc1NC(=O)Nc1cc(C)nc2ccccc12 | 0.07 | 0.02 | 0.17 | 0.38 | 0.46 | 0.5 | 0.31 | 0.69 | 0.61 | 0.62
CC(C)(O)CNc1ncc(-c2ccnc(Nc3ccncc3)n2)c(CC2CC2)n1 [VPS34 inhibitor 1 (Compound 19, PIK-III analogue)] | 0.13 | 6.5 | 2.61 | 0.38 | 0.25 | 0.5 | 3.99 | 0.4 | 1.83 | 0.44
C=CC(=O)Nc1cccc(Oc2nc(Nc3ccc(N4CCN(C)CC4)cc3)nc3ccsc23)c1 | 1.01 | 8.37 | 2.38 | 2.64 | 1.14 | 1.26 | 3.14 | 0.83 | 2.96 | 1.41
Cc1cc(C(=O)Nc2nc3cccc(Cl)c3n2[C@@H]2CCCCN(C(=O)/C=C/CN(C)C)C2)ccn1 [Nazartinib (EGF816, NVS-816)] | 0.04 | 3.43 | -0.02 | 0.54 | 0.6 | 0.38 | 0.74 | 0.4 | 1.91 | 0.43
